Measured values reported in PubChem BioAssay (Tox21).
Inconclusive results are not listed. Active and inactive are the calls of the source. The call rests on the fitted dose curve; in most records, active means well fitted cell-killing curve with a large enough effect in the repeat runs; inconclusive means weak or mixed curves, or effect the other way; inactive means no such curve, though single readings can be large or run the other way.

test: qHTS assay to identify small molecule antagonists of the progesterone receptor (PR) signaling pathway - cell viability counter screen (AID 1346798); settings: PR-UAS-bla HEK293T viability, CellTiter-Glo luminescence, 16 h; series mostly up to 92.4 µM; activity change, negative = cytotoxicity: at the top concentration; further: nearly all actives have a fitted effect of over 50% in size
Text: National Center for Advancing Translational Sciences [NCATS]
NIH Chemical Genomics Center [NCGC]
U.S. Environmental Protection Agency [EPA]
National Institutes of Environmental Health Sciences [NIEHS]
National Toxicology Program [NTP]
U.S. Food and Drug Administration [FDA]
Progesterone receptor (PR), a nuclear hormone receptor, plays an important role in development, metabolic homeostasis and reproduction. It is activated by the steroid hormone progesterone. Endocrine disrupting chemicals (EDCs) and their interactions with steroid hormone receptors like PR causes disruption of normal endocrine function. To identify the compounds that inhibit PR signaling, a PR-UAS-bla GripTite cell line i.e. PR-UAS-bla HEK293T (Invitrogen, Carlsbad, CA, USA) containing a beta-lactamase reporter gene under the control of an UAS response element was used to screen Tox21 10K compound library. The cytotoxicity of the Tox21 compound library against the PR-bla cell line was tested in parallel by measuring the cell viability using CellTiter-Glo assay in the same wells.
Tox21 Assay Protocol Summary:
PR-UAS-bla HEK293T cells were dispensed at 3,000 cells/4 uL of assay medium containing 2% charcoal stripped FBS per well into black wall/clear-bottom 1536-well plates using a Multidrop Combi (ThermoFisher Scientific, Waltham, MA) dispenser. After the assay plates were incubated at a 37C and 5% CO2 for 4 hr, 23 nL of compounds dissolved in DMSO, positive controls or DMSO only was transferred to the assay plate by a Pintool station (Kalypsys, San Diego, CA), followed by addition of 1 uL of R5020 in assay medium using a Flying Reagent Dispenser (FRD, Aurora Discovery, San Diego, CA). The plates were incubated at 37C and 5% CO2 for 16 hr. Then 1 uL of LiveBLAzer B/G FRET substrate was added using a Flying Reagent Dispenser, the plates were incubated at room temperature for 2 hours, and fluorescence intensity was measured by an Envision plate reader (PerkinElmer, Shelton, CT). For cell viability readout that measures cytotoxicity, 4 uL/well of CellTiter-Glo reagent was added into the assay plates using a FRD. After 30 min incubation at room temperature, the luminescence intensity in the plates was measured using a ViewLux (PerkinElmer) plate reader.
On the % scale 0 is the no-effect control and ±100 the full control effect; potency means the concentration at half of the fitted maximal effect.

Structure (SMILES) | activity change, negative = cytotoxicity | Potency
O=C1OC(=O)C2CC=CCC12 (stereo not given) | -2.12% (inactive) | –
CC(=O)CC/C=C(\C)CC/C=C(\C)CC/C=C(\C)CCC=C(C)C | -0.617% [at 42.5 µM] (inactive) | –
CCCCCCCCS | 9.22% (inactive) | –
C=C[Si](OCC)(OCC)OCC | 2.64% (inactive) | –
O=C(c1ccco1)N1CCNCC1 | 0.441% [at 42.5 µM] (inactive) | –
CCCCCCCCCCCCCCCCN | -23.5% [at 42.5 µM] (inactive) | –
O=c1c2ccccc2oc2ccccc12 | 13.4% (inactive) | –
COc1ccc(CN(CCN(C)C)c2ncccn2)cc1 | 30.4% [at 42.5 µM] (inactive) | –
O=C(Cl)c1cc(Cl)cc(Cl)c1 | -22.2% (inactive) | –
O=C1c2ccccc2C(=O)c2c1ccc(O)c2O | 14.9% [at 42.5 µM] (inactive) | –
CCOc1ccc2c(c1)C(C)CC(C)(C)N2 (stereo not given) | 7.23% (inactive) | –
Cc1cc(SC2=C(O)C[C@@](CCc3ccc(N)cc3)(C(C)C)OC2=O)c(C(C)(C)C)cc1CO | 13% (inactive) | –
C[C@]12CCC(=O)C=C1[C@@H]1C[C@@H]1[C@H]1[C@@H]3[C@@H]4C[C@@H]4[C@@]4(CCC(=O)O4)[C@@]3(C)CC[C@@H]12 | 12.5% [at 42.5 µM] (inactive) | –
CNc1ccccc1 | 7.62% (inactive) | –
O=C(NC1CCN(CCc2c[nH]c3ccccc23)CC1)c1ccccc1 | -0.384% [at 42.5 µM] (inactive) | –
COc1ccc(C(=O)c2ccc(C)cc2)c(O)c1 | 21% (inactive) | –
C[C@@H](O)[C@H]1C(=O)N2C(C(=O)O)=C(S[C@@H]3CN[C@H](CNS(N)(=O)=O)C3)[C@H](C)[C@H]12 | 0.378% [at 42.5 µM] (inactive) | –
CC(C(=O)O)c1ccc2c(c1)Cc1cccnc1O2 (stereo not given) | 0.358% [at 42.5 µM] (inactive) | –
FC(F)(Cl)C(F)(Cl)Cl | 8.28% (inactive) | –
CC(C)NC(=O)c1ccccc1N | 4.62% (inactive) | –

Structure (SMILES) | activity change, negative = cytotoxicity | Potency
Cc1cc(N)n(-c2ccccc2)n1 | 5.99% (inactive) | –
O=C(O)c1ccncc1 | -0.291% (inactive) | –
Cc1c(Cl)cccc1Nc1ccccc1C(=O)O | 3.88% [at 42.5 µM] (inactive) | –
O=C(Cl)c1ccc(F)c(Cl)c1 | -2.69% (inactive) | –
CCC(CC)C(=O)O | 1.2% (inactive) | –
Cc1ccccc1CCO | 3.21% (inactive) | –
C[Si](C)(C)O[Si](C)(C)O[Si](C)(C)C | -7.4% (inactive) | –
CCCCOc1ccc(N)cc1 | -0.0698% (inactive) | –
OCC(O)c1ccccc1 (stereo not given) | – | 19.3 µM (active)
O=C(O)c1ccc(O)c(O)c1 | 15.4% (inactive) | –
NCCOCCOCCN | – | 15.4 µM (active)
Cc1ccc2c(Cl)cc(Cl)c(O)c2n1 | 1.88% [at 42.5 µM] (inactive) | –
Clc1cccc(C(c2ccc3nc[nH]c3c2)n2ccnc2)c1 (stereo not given) | 0.332% [at 42.5 µM] (inactive) | –
CC(O)CN (stereo not given) | 28.4% (inactive) | –
CCCc1ccc(OC)cc1 | 4.03% (inactive) | –
O=C(O)c1ccccc1-n1cc(C(=O)O)c(=O)c2cc(Nc3c(F)cc(F)cc3Cl)c(Cl)cc21 | 20.4% (inactive) | –
CC(=O)c1cccnc1 | 2.48% (inactive) | –
CCCN(C1CCN(C(=O)C2CCNCC2)CC1)[C@@H]1CCc2ccc(OC)cc2C1 | -21.4% (inactive) | –
CC1(C)CC(O)CC(C)(C)N1[O] | -6.94% (inactive) | –
Nc1nc(Cl)nc2c1ncn2[C@H]1C[C@H](O)[C@@H](CO)O1 | 0.175% (inactive) | –
